JMJD2A Tudor inh: qHTS Assay for Inhibitors of JMJD2A-Tudor Domain. AlphaScreen JMJD2A-Tudor / H3K4me3 peptide binding. Potency, µM (titrated, usually from 114 µM), for inactives: at the top dose activity change, negative = inhibition, actives largely listed as inhibitors. 390,000 compounds, 4.4% hits. Lysine-specific demethylase 4A (Homo sapiens), O75164; also: % is scaled to controls: 0 for no effect and ±100 for the full control effect; nearly all actives have a fitted effect of over 50% in size
G9a inh: qHTS Assay for Inhibitors of Histone Lysine Methyltransferase G9a. Histone-lysine N-methyltransferase EHMT2 (Homo sapiens), Q96KQ7. G9a H3K9 monomethylation, AlphaScreen, 2 h. Potency, µM (top dose mostly 102 µM), for the others: at the highest dose activity, negative = inhibition, actives largely listed as inhibitors. 350,000 compounds, 8.8% hits; also: % is scaled to controls: 0 for no effect and ±100 for the full control effect; nearly all actives have a fitted effect of over 75% in size
Target sequence (Q96KQ7 913-1193 limits assumed): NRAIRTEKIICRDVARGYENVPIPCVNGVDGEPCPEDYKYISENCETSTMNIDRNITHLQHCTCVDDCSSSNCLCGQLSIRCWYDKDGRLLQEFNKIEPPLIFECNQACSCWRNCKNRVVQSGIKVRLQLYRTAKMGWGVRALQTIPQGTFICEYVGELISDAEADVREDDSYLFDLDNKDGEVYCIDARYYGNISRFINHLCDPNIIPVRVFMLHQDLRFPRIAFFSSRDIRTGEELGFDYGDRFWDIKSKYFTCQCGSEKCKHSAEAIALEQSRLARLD
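Step 1: enzyme (final 20 nM) with compound, 15 min RT. Step 2: substrate peptide 500 nM and SAM 20 uM, 2 h RT. Step 3: anti-H3K9me1 antibody and AlphaScreen beads, 10 min, then plate read.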
BAZ2B inh: qHTS Assay for Inhibitors of BAZ2B | Bromodomain adjacent to zinc finger domain protein 2B (Homo sapiens), Q9UIF8 | AlphaScreen BAZ2B-H3K14Ac peptide displacement | Potency, µM (series often up to 114 µM), inactives show at the top dose activity change, negative = inhibition, most hits filed as inhibitors | 360,000 compounds, 4.4% hits | AID 504333, 2011; also: % is scaled to controls: 0 for no effect and ±100 for the full control effect; nearly all actives have a fitted effect of over 60% in size
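BAZ2B 50 nM plus b-H3(5-23)K14Ac 50 nM, PBS pH 7.4/0.01% Tween-20, 30 min RT; compound added (max 110 uM), 30 min RT; streptavidin donor/Ni-chelate acceptor beads 10 ug/mL final, 20 min dark; AlphaScreen read.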
HP1b chromo inh: HTS for Inhibitors of HP1-beta Chromodomain Interactions with Methylated Histone Tails; Chromobox protein homolog 1 (Homo sapiens), P83916; AlphaScreen HP1-beta / biotin-H3K9me3 peptide binding; Potency, µM (doses to about 114 µM), without a hit: top-dose activity change, negative = inhibition, hits mostly inhibitors; 390,000 compounds, 0.56% hits; also: nearly all actives have a fitted effect of over 70% in size
Target sequence (P83916 whole entry, looked up): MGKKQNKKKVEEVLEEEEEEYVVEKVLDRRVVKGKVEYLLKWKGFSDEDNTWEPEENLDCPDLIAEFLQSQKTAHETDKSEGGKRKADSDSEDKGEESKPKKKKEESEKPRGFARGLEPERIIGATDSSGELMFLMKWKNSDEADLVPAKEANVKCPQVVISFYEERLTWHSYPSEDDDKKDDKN
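HP1-beta protein (50 nM final) preincubated 30 min at room temperature with biotinylated H3(1-18)K9me3 peptide (50 nM) in PBS pH 7.4, 0.01% Tween-20, then compound added for 30 min. AlphaScreen streptavidin donor/nickel chelate acceptor beads (10 ug/mL final), 30 min dark, luminescence read.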
Sfp inh: qHTS Assay for Inhibitors of Bacillus subtilis Sfp phosphopantetheinyl transferase (PPTase); 4'-phosphopantetheinyl transferase ffp (Bacillus subtilis), Q9F4F7; Biochemical Sfp PPTase activity, qHTS; Potency, µM, for inactives: largest response in the series, negative = inhibition, usual class: inhibitors; 310,000 compounds, 3.5% hits; AID 1490, 2009;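 also: the enzyme is Sfp with the accession as filed and its product quenches rhodamine fluorescence; 0% = enzyme reaction without inhibitor and -100% = no enzyme wells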
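Reaction rates are the 30-min fluorescence difference (ex 525, em 598 nm) in wells containing 15 nM Sfp, 5 uM rhodamine-CoA and 12.5 uM BHQ-2-YbbR at pH 7.6 with 10 mM MgCl2.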
An asterisk follows results filed as active; u = inconclusive; x = not tested or not shown; [ ] = another dose, or the depositor's remark. In the library only some 12% were active in any assay of this set; here they are far more common. Calls follow the shape of the dose curve; as a rule, active = well fitted curve in the direction sought with a large enough effect; inconclusive = small, poorly fitted or top-dose-only effect, or another doubt; inactive = no such curve, though single readings can be large; an effect the other way counts as inactive or inconclusive. Potency is read from the fitted curve at half-maximal effect.

SMILES | JMJD2A Tudor inh | G9a inh | BAZ2B inh | HP1b chromo inh | Sfp inh
CC(=O)OCC1OC(C#Cc2ccccc2)C=CC1O (centres undefined) | x | x | x | x | 4%
O=C1c2ccccc2C(=O)N1c1cccc2ccncc12 | -22% | x | x | x | x
O=[N+]([O-])/C=C/c1cc2ccccc2[nH]1 | -29% | 18µM* | -29% | 21% | -7%
S=c1[nH]nc(-c2ccccn2)n1/N=C/c1ccc(-c2ccccc2Cl)o1 | 28µM* | 1.1µM* | 25µM* | u | -6%
CC(C)(C)c1nnc(N/N=C/c2cc(Br)ccc2O)n(N)c1=O | 22µM* | 5%[59 µM] | 18µM* | 6% | u
c1ccc(C2=NNC(=NC3CC3)SC2)cc1 | -21% | u | 9% | 7% | 45µM*
O=C(CN1Cc2ccccc2C1=O)Nc1ccc2c(c1)OCCO2 | -6% | -10%[59 µM] | -10% | 26% | 16%
O=S(=O)(c1ccccc1Cl)N1CCN(c2nc(-c3ccccc3)nc3ccccc23)CC1 | -6% | x | x | 23% | x
Cc1ccc(CCNc2ncnc(Cl)c2N)cc1 | -10% | x | x | 15%[57 µM] | x
O=c1cc(CSc2nnc(-c3cccs3)n2Cc2ccccc2)nc2sc3ccccc3n12 | -35% | u | 45µM* | 22% | -13%
COCCN1C(=O)c2oc3ccccc3c(=O)c2C1c1ccc(OC)c(OC)c1 (centres undefined) | 56µM* | -4% | -4% | u | 8%
C/C(=N/NC(=O)C1CCCC1)c1ccc(NC(=O)C(F)(F)F)cc1 | x | x | -4% | x | 7%
COc1ccc2nc(C)cc(Nc3ccc(N4CCN(C)CC4)cc3)c2c1 | -36% | 45µM* | u | 14% | 0%
Cc1cc2nn(-c3cccc4ccccc34)nc2cc1N | 2%[57.1 µM] | 3.5µM* | u | 20% | -5%
O=C1[C@H]2CCn3c(=O)n(-c4ccccc4)c(=O)n3[C@H]2[C@H](O)[C@H]2O[C@@H]12 | x | x | x | x | 4%
CN(Cc1ccccn1)C(=O)CC1C(=O)NCCN1Cc1ccc(F)cc1Cl (centres undefined) | u | x | 56µM* | 14% | -21%
O=C(O)CCc1ccc(-c2ccc(F)cc2)n1CC1CCCO1 (centres undefined) | -24% | u | -6% | 7% | 7%
CC(=O)N1CCCc2cc(S(=O)(=O)N3CCCC(C(=O)N4CCN(c5cc(C)ccc5C)CC4)C3)ccc21 (centres undefined) | 4µM* | 2% | -31%[57.1 µM] | 19% | -9%
O=C(c1cccc(Cl)c1Cl)N(Cc1ccco1)Cc1cccs1 | -14%[57.1 µM] | x | x | 23%[57 µM] | x
O=C(Cc1nnc(CNC(=O)c2ccccc2)s1)Nc1ccc(C(F)(F)F)cc1Cl | -8% | x | x | x | x
CCc1nnc(NC(=O)CSc2nnc(CSc3nc(C)cc(C)n3)o2)s1 | -24% | 40µM* | -8% | 25% | 50µM*
Cc1cc(C)c2nc(NC(=O)c3ccc(S(=O)(=O)N4CCC(C)CC4)cc3)sc2c1 | 0% | 2%[59 µM] | 1% | 24%[57 µM] | x
CC(=O)c1c(C)[nH]c(-c2ccccc2)c1C | u | -9%[59 µM] | 50µM* | -26% | 2%
COc1ccc(-c2cccc(-c3nc4ccc(Cl)cn4c3NC3CCCCC3)c2)cc1 | -34% | x | x | 18% | x
COc1ccc2c(c1)Cc1sc(NC(=O)c3cccs3)nc1-2 | 0% | -26%[59 µM] | 4% | 23% | 25µM*
SMILES | JMJD2A Tudor inh | G9a inh | BAZ2B inh | HP1b chromo inh | Sfp inh
COc1ccc(CNC(=O)C(C#N)c2nc3ccccc3nc2N2CCN(C)CC2)cc1 (centres undefined) | 71µM* | u | 50µM* | u | -3%
Cc1cc(C)c(NC(=O)C(=O)NCC(c2cccnc2)N2CCN(c3ccccc3F)CC2)c(C)c1 (centres undefined) | 9% | -2%[59 µM] | -17% | 44% | x
O=C(CSc1nnc(-c2ccccn2)n1Cc1ccco1)c1ccc(Cl)cc1 | u | 40µM* | u | 13% | -26%
CN(C(=O)c1cccc(NC(=O)Cc2ccc(NC(=O)C3CCCN(C(=O)C4CC4)C3)cc2)c1)C1CCCC1 (centres undefined) | -21% | x | x | 6% | x
Cc1cccc(N2CCN(C(=O)CN3C(=O)NC(C)(C)C3=O)CC2)c1C | -6% | x | -4% | 1% | 9%
O=C(/C=C\c1ccco1)Nc1ccc(N2CCN(C(=O)c3ccccc3)CC2)cc1 | -27% | u | 71µM* | -12% | 0%
CCN(Cc1ccccc1)c1ccc(/C=N/NS(=O)(=O)c2cccc([N+](=O)[O-])c2)cc1 | u | 10µM* | u | u | u
CC(=O)C1=C(O)C(=O)N(c2ccc(O)cc2)C1c1ccc([N+](=O)[O-])cc1 (centres undefined) | -17% | 6% | -25% | 17% | 11%
CC(=NNc1nc2ccccc2s1)c1ncccn1 | 45µM* | x | x | -28% | x
CCOC(=O)CN1C(=O)S/C(=C/c2ccc(OCc3ccc(C(=O)O)cc3)cc2)C1=O | u | 14%[2.33 µM] | 50µM* | 59% | -14%
CN(C)c1nc(NC2CCC(NC(=O)c3ccc(F)c(F)c3)CC2)nc2ccccc12 (centres undefined) | x | x | x | x | -13%
O=C(CNC(=O)C1CCCCC1)OC(C(=O)c1ccccc1)c1ccccc1 (centres undefined) | -1% | -1%[0.501 µM] | -11% | 88% | x
Cc1nc(NC2CCCCC2)c2nc(-c3ccccc3)n(C(C)CN(C)C)c2n1 (centres undefined) | x | x | x | x | 6%
CCOc1ccc(/C=C/c2nc3ccccc3n2S(=O)(=O)c2cccc(Cl)c2)cc1 | -14% | -4%[59 µM] | x | 24% | x
C=C1NC(=O)c2cc(CN(C)c3ccc(C(=O)N[C@@H](CCC(=O)O)C(=O)O)s3)ccc2N1 | x | 11%[59 µM] | x | x | -2%
COc1ccc(-c2cc(CC3(C(=O)O)CCN(C(=O)OC(C)(C)C)CC3)on2)c(OC)c1 | -14% | -17% | -38% | 61% | 1%
CC(CCC(=O)O)C1CCC2C3CC[C@H]4CC(O)CC[C@@]4(C)C3C=C[C@]12C (some centres undefined) | x | -23%[2.33 µM] | x | x | -19%
CCn1c2ccccc2c2cc(CN3CCN(C(=O)c4ccco4)CC3)ccc21 | 35µM* | u | u | u | 56µM*
CC1(C)CC[C@]2(C(=O)O)CC[C@]3(C)C(=CCC4[C@@]5(C)CC[C@H](O)C(C)(C)C5[C@H](O)C[C@]43C)C2C1 (some centres undefined) | x | x | x | x | 1%
COc1ccc(/C=N/Nc2ncccc2[N+](=O)[O-])c(OC)c1 | 50µM* | 28µM* | 40µM* | u | 9%
COc1ccc(NC(=O)C(CCSC)N2C(=O)c3ccccc3C2=O)cc1 (centres undefined) | -14% | u | 17% | -12% | 50µM*
